# Reference: PubChem BioAssay (NCATS)
# Results filed as inconclusive are left out. Entries that show only a call come without a potency. The source made the active and inactive calls. Calls follow the shape of the dose curve; as a rule, active = well fitted curve in the direction sought with a large enough effect; inconclusive = small, poorly fitted or top-dose-only effect, or another doubt; inactive = no such curve, though single readings can be large; an effect the other way counts as inactive or inconclusive.
# Assays:
# [1] = target: Calcium and integrin-binding protein 1 (Homo sapiens) (UniProt Q99828); test: Validation qHTS for Identification of Calcium Integrin Binding protein 1 (CIB1) Competitor (AID 1508618)
# Method in brief: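 Fluorescence polarization with 1 uM CIB1-GST and 100 nM FITC-alphaIIb peptide in HEPES pH 7.4, NaCl, 5 mM CaCl2, Tween20. Compounds at up to 114 uM final, preincubated with protein 15 min; read after 15 min more at RT.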
# [2] = target: Calcium and integrin-binding protein 1 (Homo sapiens) (UniProt Q99828); test: Primary qHTS for Identification of Calcium Integrin Binding Protein 1 (CIB1) Competitor (AID 1508620);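 also: GST tagged CIB1 binding a fluorescein labelled alphaIIb integrin peptide tracer; top concentration of the series differs between compounds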
# Method in brief: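 Fluorescence polarization competition: CIB1-GST (1 uM final) preincubated with compound 15 min at room temperature, then FITC-labeled alphaIIb peptide (100 nM final) added for another 15 min. Polarization read at Ex 480/Em 540.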
# [3] = target: Single-stranded DNA cytosine deaminase (Homo sapiens) (UniProt Q9GZX7); test: Validation qHTS assay for inhibitors of Activation Induced Cytidine Deaminase (AID): AID signal (AID 1347429)
# Method in brief: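 Fluorescence at 540 nm excitation and 590 nm emission reports ssDNA cytosine deamination by AID, with UDG in the same well. Compound-treated reactions ran 4 hr at room temperature with DJC20/DJC23 substrate, followed by 30 min NaOH treatment.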
# [4] = Primary qHTS for inhibitors of La Crosse Virus (LACV) - induced cell death in SH-SY5Y cells (AID 1508616);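 also: top concentration of the series differs between compounds; higher means more rescue of cells from virus-induced death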
# Method in brief: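 Protection against LACV-induced cell death is scored in SH-SY5Y cells exposed to compounds and virus (0.01 MOI) for 6 days. Data normalized to virus-infected DMSO wells and virus-free DMSO wells.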
# Chain of Single-stranded DNA cytosine deaminase (Homo sapiens) (Q9GZX7 whole entry, looked up): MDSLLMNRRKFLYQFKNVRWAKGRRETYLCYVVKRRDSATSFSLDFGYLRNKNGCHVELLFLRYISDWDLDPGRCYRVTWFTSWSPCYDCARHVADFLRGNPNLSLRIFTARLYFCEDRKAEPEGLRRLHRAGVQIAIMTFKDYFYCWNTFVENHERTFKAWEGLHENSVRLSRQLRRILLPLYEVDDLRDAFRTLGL
# Chain of Calcium and integrin-binding protein 1 (Homo sapiens) (Q99828 whole entry, looked up): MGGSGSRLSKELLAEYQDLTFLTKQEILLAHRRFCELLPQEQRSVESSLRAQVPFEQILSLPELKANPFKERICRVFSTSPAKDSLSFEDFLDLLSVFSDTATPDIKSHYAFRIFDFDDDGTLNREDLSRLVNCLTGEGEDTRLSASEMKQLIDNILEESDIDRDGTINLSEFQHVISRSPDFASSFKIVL
smiles,measurement,setting,value
CS(=O)(=O)c1ccc(-n2nc(C(F)(F)F)cc2-c2ccc(F)cc2)cc1,outcome,[1],inactive
same,Potency,[2],inactive
O=C(Nc1ccc2[nH]ncc2c1)C1CCC1,outcome,[1],inactive
same,Potency,[2],inactive
Nc1nc2c(ncn2[C@@H]2O[C@H](CO)[C@@H](O)[C@@H]2O)c(=O)[nH]1,outcome,[1],inactive
O=C(O)CC1CC(c2ccccc2)=NO1 (stereo not given),Potency,[3],inactive
same,Potency,[4],inactive
same,Potency,[2],inactive
CC[C@H]1OC(=O)[C@H](C)[C@@H](O[C@H]2C[C@@](C)(OC)[C@@H](O)[C@H](C)O2)[C@H](C)[C@@H](O[C@@H]2O[C@H](C)C[C@H](NC)[C@H]2O)[C@](C)(O)C[C@@H](C)CN(C)[C@H](C)[C@@H](O)[C@]1(C)O,outcome,[1],inactive
COc1cc(/C=C/C(=O)N2CCN(CC(=O)N3CCCC3)CC2)cc(OC)c1OC,Potency,[2],inactive
CC1(C)[C@@H](O[C@H]2O[C@H](C(=O)O)[C@@H](O)[C@H](O)[C@H]2O[C@@H]2O[C@H](C(=O)O)[C@@H](O)[C@H](O)[C@H]2O)CC[C@]2(C)[C@H]3C(=O)C=C4[C@@H]5C[C@@](C)(C(=O)O)CC[C@]5(C)CC[C@@]4(C)[C@]3(C)CC[C@@H]12,Potency,[2],inactive
O=c1[nH]c2cc(Cl)c(Cl)cc2[nH]c1=O,Potency,[3],inactive
same,Potency,[4],inactive
Fc1ccc2[nH]c(CN3CCN(c4ccccn4)CC3)cc2c1,outcome,[1],inactive
same,Potency,[2],inactive
CC1(C)S[C@@H]2[C@H](NC(=O)[C@H](N)c3ccc(O)cc3)C(=O)N2[C@H]1C(=O)O,Potency,[2],inactive
Cc1onc(-c2c(F)cccc2Cl)c1C(=O)N[C@@H]1C(=O)N2[C@@H]1SC(C)(C)[C@@H]2C(=O)O,Potency,[2],inactive
N.N.O=C(O)C1(C(=O)O)CCC1.[Pt],Potency,[3],inactive
same,Potency,[4],inactive
CO/S(=N\S(=O)(=O)c1ccc(Cl)cc1)c1ccc([N+](=O)[O-])cc1 (stereo not given),Potency,[3],inactive
same,Potency,[4],inactive
O=Cc1ccc(O)c(O)c1O,Potency,[4],inactive
CC(C(=O)O)c1ccc2c(c1)[nH]c1ccc(Cl)cc12 (stereo not given),Potency,[2],inactive
O=C(O)c1ccccc1Nc1cccc(C(F)(F)F)c1,Potency,[4],inactive
same,Potency,[2],inactive
